SW480 rerep – A quantitative high throughput screen for small molecules that induce DNA re-replication in SW480 colon adenocarcinoma cells; SW480 DNA re-replication, Hoechst DNA content imaging, 48 h; actives 1.8% (n = 340,000); Potency, µM (highest dose often 46.1 µM), for inactives: at the top dose re-replication activation, most hits filed as activators; also: % of control where 0% means no effect; nearly all actives have a fitted effect of over 55% in size
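Readout is total intensity of Hoechst-stained nuclei, excited at 405 nm and collected at 500-530 nm. Compound treatment lasted 48 hr at 37 C in 5% CO2 before staining.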
KB-3-1 tox – qHTS assay for MDR1-selective chemotherapeutics: Primary screen using the parental adenocarcinoma cell KB-3-1; actives 1.4% (n = 400,000); Potency, µM (doses to about 46.1 µM), most hits filed as cytotoxic; KB-3-1 viability, CellTiter-Glo ATP luminescence, 72 h; also: % is scaled to controls: 0 for no effect and ±100 for the full control effect; nearly all actives have a fitted effect of over 60% in size
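Using CellTiter-Glo luminescence, growth of non-resistant KB-3-1 adenocarcinoma cells is assessed 72 h after pin-tool compound addition at 37 °C. Normalized responses across the concentration series yield fitted curves.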
HT1080NT lethal – qHTS for induction of synthetic lethality in tumor cells producing 2HG: qHTS for the HT-1080-NT fibrosarcoma cell line; HT-1080-NT fibrosarcoma viability, CellTiter-Glo ATP luminescence, 48 h; Potency, µM (titrated, usually from 46.1 µM), for the others: top-dose activity, negative = less viability, usual class: cytotoxic; actives 1.6% (n = 360,000); AID 686970, 2013;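 also: NT is the 2HG producing partner of a matched IDH1 knockdown line; 0% = DMSO-treated cells and -100% = media-only wells without cells; nearly all actives have a fitted effect of over 55% in size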
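Viability of the 2HG-overproducing fibrosarcoma line after 48 hours of compound exposure at 37 degrees C was determined by luminescence with CellTiter-Glo, and concentration-effect curves were then fitted and categorized.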
MCF10A rerep – A quantitative high throughput screen for small molecules that induce DNA re-replication in MCF 10a normal breast cells. MCF 10A DNA re-replication, Hoechst nuclear intensity, 48 h. Potency, µM (highest dose often 46.1 µM), inactives show top-dose activity, positive = re-replication, hits mostly activators. actives 2.9% (n = 350,000). AID 624296, 2012; also: % of control where 0% means no effect; nearly all actives have a fitted effect of over 50% in size
HT1080 IDH1KD tx – qHTS for induction of synthetic lethality in tumor cells producing 2HG: qHTS for the HT-1080-IDH1KD cell line | HT-1080 IDH1 knockdown viability, ATP luminescence, 48 h | actives 2% (n = 360,000) | AID 686971, 2013 | Potency, µM (series often up to 46.1 µM), for the others: at the top dose activity, negative = toxicity, most hits filed as cytotoxic;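 also: 0% = DMSO wells and -100% = cell-free medium wells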
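CellTiter-Glo luminescence after 48 h compound exposure at 37 degrees C of IDH1-knockdown HT-1080 cells in 5% FBS RPMI. %Activity scaled between DMSO wells and cell-free media wells, with curves fitted and assigned curve classes.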
KB-V1 cytotox – qHTS assay for MDR1-selective chemotherapeutics: Primary screen using the drug-selected MDR subline cells KB-V1; actives 3.4% (n = 400,000); Potency, µM (top dose mostly 46.1 µM), hits mostly cytotoxic; KB-V1 MDR cells viability, CellTiter-Glo, 72 h; AID 1347076, 2019; also: % is scaled to controls: 0 for no effect and ±100 for the full control effect; nearly all actives have a fitted effect of over 60% in size
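In this primary screen, KB-V1 cells overexpressing P-gp are incubated with library compounds (lowest to highest concentration) for 72 h at 37 degrees C before a luminescent ATP viability read.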
Starred values were filed as active, the others as inactive; i = inactive; ? = inconclusive; · = no result shown; [ ] = another dose, or the depositor's remark. An excerpt weighted towards active compounds, which were near 7.9% of everything screened. Calls follow the shape of the dose curve; as a rule, active = well fitted curve in the direction sought with a large enough effect; inconclusive = small, poorly fitted or top-dose-only effect, or another doubt; inactive = no such curve, though single readings can be large; an effect the other way counts as inactive or inconclusive. Potency is read from the fitted curve at half-maximal effect.

SMILES	SW480 rerep	KB-3-1 tox	HT1080NT lethal	MCF10A rerep	HT1080 IDH1KD tx	KB-V1 cytotox
O=C(C[C@H]1C(=O)N(Cc2ccccc2)C[C@@H]1c1ccc(Br)cc1)Nc1ccc(Br)cc1	·	?	-13%	·	?	?
O=C(CN1c2ccccc2Sc2ccccc21)NNC(=S)Nc1ccc(Cl)cc1	-14%	i	?	?	?	i
Cc1ccc(/C=C(/C#N)C(=O)NC(C)c2ccccc2)o1 (stereo not given)	6%	i	-1%	-4%	-4%	18µM*
COc1cc(N/N=C(\C)c2ccc(O)c(C)c2)nc(-c2ccccc2)n1	?	i	21µM*	?	?	i
CCN(C(=O)COC(=O)c1oc2ccc(OC)cc2c1C)C1CCCCC1	-1%	?	12%	7%	11%	?
O=C(CN1C(=O)CCn2nc(-c3ccccc3)cc21)NCc1ccc(Cl)cc1	·	i	·	·	·	i
CCNC(=O)C1(C)CCCN(C(=O)c2ccc(F)c(C)c2)C1 (stereo not given)	·	i	?	·	21%	i
Cc1ccc(C(C[N+](=O)[O-])Sc2ccc(N)cc2)cc1 (stereo not given)	?	i	?	7.3µM*	16µM*	?
CC1CC(C)CN(C(=O)COC(=O)c2ccc3ccccc3n2)C1 (stereo not given)	-4%	i	13%	-2%	15%	i
CCOC(=O)c1cc(-c2ccccc2)n(CCCC(=O)Nc2ccc(C(C)C)cc2)c1C	·	i	·	·	·	?
Cc1ccc(CN2CCNC(=O)C2CC(=O)N(C)C2CCOCC2)cc1 (stereo not given)	-9%	i	8%	-1%	6%	i
CCOc1ccc(C(=O)Nc2ccc(-c3nc4ccccc4[nH]3)cc2)cc1Cl	·	i	·	·	·	?
O=C(COC(=O)c1cc([N+](=O)[O-])ccc1NCc1ccccc1Cl)NCC(F)(F)F	0%	i	-15%	21µM*	-12%	i
COc1ccc(-c2nc3c(C#N)c[nH]n3c2NC2CCCCC2)cc1	·	i	·	·	·	i
CCC(C)NC(=O)c1ccc2c(c1)N=C(C)c1cc(C)ccc1S2 (stereo not given)	·	5.2µM*	·	·	·	i
O=C(NCC(c1cccs1)N1CCOCC1)c1ccccc1NS(=O)(=O)c1ccc(Cl)cc1 (stereo not given)	0%	?	?	?	-30%	12µM*
Cc1nc2ncnn2c(N2CCN(C(c3ccccc3)c3ccccc3)CC2)c1C	-3%	i	-15%	?	?	23µM*
Cc1cc(C)cc(Nc2cnn(C34CC5CC(CC(CC(=O)O)(C5)C3)C4)c(=O)c2Cl)c1	?	i	-6%	23µM*	13%[9.24 µM]	i
Cc1ccc(C(=O)c2ccccc2C(=O)OCC(=O)N2C(C)CCCC2C)cc1 (stereo not given)	3%	i	4%	?	9%	i
Cc1nn(C)c(C)c1NS(=O)(=O)c1ccc(N2CCCC2=O)cc1	63%	?	-29%	?	?	?
CCOc1ccc(Nc2nc(N)nc(CN3CCN(c4ccccc4F)CC3)n2)cc1	18%	i	-1%	?	-16%	?
COc1ccccc1[C@@H]1C(c2ccccc2)=NN(c2ccc(Br)cc2)[C@H]1C(=O)N1CCOC1=O	?	i	-5%	3.3µM*	-7%	i
COc1cc(OC)c2c(-c3cccc(-c4ccc(NC(C)=O)cc4)c3)cc(=O)oc2c1	9.2µM*	i	0.52µM*	?	0.92µM*	i
N/C(CCS(=O)(=O)c1ccc(Cl)cc1)=N\OC(=O)c1ccc(Cl)cc1	0%	i	-14%	-1%	-7%	i
COc1cccc(N/C(SCc2cccc([N+](=O)[O-])c2)=C(/C#N)C(N)=O)c1	?	i	?	?	16µM*	?
SMILES	SW480 rerep	KB-3-1 tox	HT1080NT lethal	MCF10A rerep	HT1080 IDH1KD tx	KB-V1 cytotox
O=C(O)c1ccc(CNS(=O)(=O)c2ccc(Oc3ccccc3Cl)cc2)cc1	0.16µM*	i	-14%	?	-4%	i
COc1ccc(-n2c(=O)c(CCC(=O)N3CCN(c4cccc(OC)c4)CC3)nc3ccccc32)cc1	·	i	-4%	·	-1%	i
CSCC[C@H](NC(=O)c1cc2c([nH]c3ccccc32)c(-c2ccccc2)n1)C(=O)O	23µM*	i	-4%	0%	-19%	i
COc1ccccc1NC(=O)Cc1noc(CSc2nnc(C(F)(F)F)n2C)n1	-58%	i	2%	-9%	0%	i
CC(=O)c1c(C)nc2sc3c(=N)n(N)cnc3c2c1-c1ccc(Cl)cc1	-71%	?	4%	10%	2%	18µM*
COc1ccccc1-c1cccc([C@@H]2C[C@H]3[C@H](CON3C)CN2S(=O)(=O)c2ccccc2C)c1	-4%	i	0%	?	1%	i
CCNC(=S)N(CCc1ccc(S(N)(=O)=O)cc1)C1CC(=O)N(c2ccccc2)C1=O (stereo not given)	?	?	-28%	-12%	?	i
COCCCn1c(SCc2ccccc2)nc2cc(OC)c(OC)cc2c1=N	-7%	?	-29%	14%	-29%	?
Cc1ccc(NC(=O)c2ccco2)cc1C	-32%	i	5%	-24%	-2%	i
CC(C)COc1ccc(C(=O)Nc2ccc(NC(=O)c3ccco3)c(Cl)c2)cc1	14%	i	?	?	15µM*	i
COc1ccc(-c2cnc3c(NC(C)=O)cc(-c4cccc(C(=O)NCCN(C)C)c4)cn23)cc1OC	·	i	?	·	33µM*	i
CCOC(=O)/C(C#N)=C/Nc1cc(C(=O)OCC)cc2c(OC)c(OC)ccc12	23µM*	i	0%	2.6µM*	-6%	i
CCc1ccc(C(=O)c2oc3nc(C)cc(C)c3c2N)cc1	16µM*	i	1%	7.3µM*	?	2.6µM*
COc1ccc(OCC(O)CNC2CCCC2)cc1 (stereo not given)	-3%	i	-1%	9%	-2%	i
CN(C)c1ccccc1-c1cc(NC=O)c2ncc(-c3cccc(C(F)(F)F)c3)n2c1	·	?	?	·	29µM*	?
CCc1cccc(N2C(=O)CS(=O)(=O)C23C(=O)N(Cc2ccccc2)c2ccc(C)cc23)c1 (stereo not given)	·	i	·	·	·	?
Cc1[nH]c(=O)c(C#N)cc1-c1csc(-c2ccccc2)n1	12%	?	-3%	?	-1%	i
CCN(Cc1ccccc1)S(=O)(=O)c1ccc(C(=O)N(CCCN(C)C)c2nc3cc(OC)ccc3s2)cc1	?	i	?	16µM*	?	i
COc1cccc(NC(=O)CN2C(=O)NC(Cc3c[nH]c4ccccc34)C2=O)c1 (stereo not given)	-6%	i	12%	8%	1%	i
COc1ccc(/C=C2\Oc3ccccc3C2=O)cc1	-2%	?	10%	-30%	-2%	?
Cc1ccc(C)c(N2CCN(c3nc4ccccc4n4c(C)nnc34)CC2)c1	·	i	·	·	·	?

High-throughput results: PubChem, National Center for Advancing Translational Sciences (NCATS)
